Assay outcomes (PubChem BioAssay)
Sampled rows, rich in hits. Any-hit rate of the full collection: about 3.1%.
PP1 counter: PP1-alpha phosphatase inhibitors, primary screen, counter-screen for PP5 inhibitor project, biochemical, fluorescence, OMFP substrate, single point | purified PP1alpha | AID 2235, 2010 | 320,000 compounds, 0.9% hits | Serine/threonine-protein phosphatase PP1-alpha catalytic subunit (Homo sapiens), P62136 | inhibition, % at 6.7 µM;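 active = inhibition above the mean inhibition of all tested compounds plus 3 SD, computed separately for each screening campaign, cut at about 15% in these data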
PP5 inh: PP5 phosphatase inhibitors, primary screen, biochemical, fluorescence; Serine/threonine-protein phosphatase 5 (Homo sapiens), P53041; purified PP5c, OMFP substrate fluorescence; inhibition, % at 6.7 µM; 320,000 compounds, 0.18% hits;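 active = inhibition above the campaign's mean inhibition across all tested compounds plus 3 SD, cut at about 9.5% in these data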
Target sequence (P53041 whole entry, looked up): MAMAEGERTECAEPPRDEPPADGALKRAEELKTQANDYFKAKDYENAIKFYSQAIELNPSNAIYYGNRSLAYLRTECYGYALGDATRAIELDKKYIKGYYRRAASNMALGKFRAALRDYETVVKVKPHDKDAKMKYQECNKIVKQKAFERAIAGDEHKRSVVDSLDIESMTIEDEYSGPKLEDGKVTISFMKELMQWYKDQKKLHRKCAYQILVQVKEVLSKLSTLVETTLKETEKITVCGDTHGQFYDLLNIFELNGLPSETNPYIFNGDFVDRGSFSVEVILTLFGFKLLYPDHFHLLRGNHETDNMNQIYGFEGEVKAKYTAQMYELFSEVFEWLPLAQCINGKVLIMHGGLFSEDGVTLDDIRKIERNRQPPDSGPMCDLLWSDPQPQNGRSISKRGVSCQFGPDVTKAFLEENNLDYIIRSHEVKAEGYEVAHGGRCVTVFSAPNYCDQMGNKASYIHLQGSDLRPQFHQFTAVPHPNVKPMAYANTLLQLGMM
CSC inhib: cancer stem cell viability inhibitors, primary screen, luminescence; cancer stem cell-like cells viability; 300,000 compounds, 1.1% hits; inhibition, % at 7.5 µM; in the data active = inhibition above about 75%; inconclusive = no clear call, values can overlap the other calls; tested in HMLE shEcad cells
Beta cell apopt: inhibitors of cytokine-induced beta cell apoptosis, primary screen, luminescence | 300,000 compounds, 0.8% hits | INS-1E cytokine-induced death, ATP luminescence, 48 h; percent of positive-control rescue, neutral wells zero | protection from apoptosis, % (concentration not given with the values) | AID 435005, 2010;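 active = Every replicate reaches about 75%, or at least half do and their mean reaches it too, limit read from the data; inconclusive = At least half of replicates reach the limit but their mean does not; inactive = Under half of replicates reach the limit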;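 also: higher means more ATP so stronger rescue from cytokine killing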
SKKanGAS inh: S. pyogenes SKKanGAS growth inhibitors in kanamycin, primary screen, streptokinase expression inhibitor project, SKKanGAS strain, BacTiter-Glo luminescence; 6 h; inhibition, % at 7.5 µM; 300,000 compounds, 1.3% hits; AID 1662, 2009;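 active = mean replicate score, as percent of positive control median, at least 50; inconclusive = mean below 50 but one replicate at or above 50; inactive = mean and every replicate below 50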;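 also: strain carries kanamycin resistance gene driven by streptokinase promoter and grows in 40 µg/ml kanamycin; loss of luminescence reflects streptokinase promoter inhibition or plain growth inhibition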
Hits are given with their value; – = inactive; ? = inconclusive; · = no result shown.

SMILES | PP1 counter | PP5 inh | CSC inhib | Beta cell apopt | SKKanGAS inh
O=C(Nc1ccccc1N1CCOCC1)c1ccc([N+](=O)[O-])o1 | – | – | – | – | –
CCCCNc1cc(Cl)nc(N)n1 | – | – | – | – | –
COC(=O)c1ccc(/C=C/c2ccc3cccc(OC)c3n2)cc1 | – | – | – | – | ?
O=c1c2ccccc2nc(/C=C/c2ccc(Br)cc2)n1CCO | – | – | 78 | – | –
CCc1nc2c(cnn2-c2ccc(Cl)cc2)c(=O)n1-c1ccc(OC)cc1 | – | – | – | – | 52
O=C(c1ccco1)N(CCC(c1ccccc1)c1ccco1)Cc1ccco1 (stereo not given) | 17 | – | – | – | –
COc1ccc(CCN2CC(C(=O)NC3CCOCC3)CCC2=O)cc1 (stereo not given) | – | – | – | – | –
CCOC(=O)c1[nH]c(C)c(C(=O)OCC(=O)NC(=O)NC(C)(C)C)c1C | – | – | – | – | –
CCC(=O)Nc1nnc(SCC(=O)NCCc2ccc(OC)c(OC)c2)s1 | – | – | – | – | –
Cc1ccn2c(NC3CCCCC3)c(-c3cccc(SC4CCCCC4)c3)nc2c1 | · | · | 99.9 | – | ·
CCOc1ccc(/C=N/NC(=S)NC2CC3C=CC2C3)cc1 (stereo not given) | – | – | – | – | 64
CCN(CC)c1ccc(-c2nn3c(-c4cccnc4)nnc3s2)cc1 | · | · | · | · | 68
CC1(NC(=O)CC(c2ccccc2)(c2ccccc2)c2ccccc2)CCN(CCCc2ccccc2)C1=O (stereo not given) | – | – | 100 | – | ·
Cc1ccc(COc2ccsc2C(=O)NNC(N)=S)cc1 | – | – | – | – | –
CCN(Cc1ccccc1)C(c1cccs1)c1nnnn1C1CCCCC1 (stereo not given) | – | – | – | 101 | –
Cc1cc(=O)[nH]c(N/N=C/c2ccccn2)n1 | – | – | 107 | 95 | –
CC(=O)Nc1ccc(NC(=O)c2nc(S(=O)(=O)Cc3cccc(C)c3)ncc2Cl)cc1 | – | – | 91 | – | –
COc1ccc(NC(=O)C(=O)c2cn(CC(=O)N3CCCC3)c3ccccc23)cc1 | – | – | – | – | –
O=c1c2c(nc3c(-c4ccc(Cl)cc4)c[nH]n13)CCC2 | – | – | – | – | 66
Cc1nn(-c2ccccc2)c(C)c1/C=N/NC(=O)c1cc(O)cc(O)c1 | – | – | – | – | –
Cc1ccc(SCC(=O)Nc2cc([N+](=O)[O-])ccc2O)cc1 | – | – | – | – | –
C=CCn1c(SCC(C)=O)nc2scc(-c3ccco3)c2c1=O | 15 | – | – | – | –
Cc1ccc(-n2nc(C(=O)c3ccccc3)n3c(=O)c(Cc4ccccc4)nnc23)cc1 | 17 | – | – | – | ?
CCOc1cccc(-c2cc(C(=O)N3N=C(C)CC3(O)C(F)F)c3ccccc3n2)c1 (stereo not given) | – | – | – | – | –
Cc1cc(F)ccc1NC(=O)c1cc(S(=O)(=O)N2CCc3ccccc32)cn1C | – | – | – | – | –
SMILES | PP1 counter | PP5 inh | CSC inhib | Beta cell apopt | SKKanGAS inh
O=C(COc1ccc(Cl)cc1)NC1=NN(c2ccccc2)C(=O)C1 | – | – | – | – | 62
CCS(=O)(=O)N1CCC(NC(=O)C(Cc2cc(OC)ccc2OC)NC(C)=O)CC1 (stereo not given) | – | – | – | – | –
CCC(=O)NNc1nc2c(C)cc(C)cc2s1 | – | – | – | – | –
CCCNC(=O)c1ccc(N2CCC3(CC2)CC(c2ccccc2)=NO3)c(NC(=O)c2ccco2)c1 | – | – | – | – | 50
CN1/C(=C\P(=O)(N(C)C)N(C)C)C(C)(C)c2ccccc21 | – | – | – | 87 | –
Cc1ccc(C(=O)NCCCn2ccnc2)cc1[N+](=O)[O-] | – | – | – | – | –
Cc1ccccc1NC(=S)NCCC(c1ccccc1)c1ccccc1 | – | – | – | – | –
CSc1nc(N)nc2c1ncn2CC(=O)N1CCN(Cc2c(C)cc(C)cc2C)CC1 | · | · | · | 100.4 | ·
O=C(COC(=O)c1cn(-c2ccccc2)nc1-c1ccccc1)c1ccc([N+](=O)[O-])cc1 | – | – | – | – | –
Nc1ccccc1SCC(=O)Nc1nc(-c2ccccc2)cs1 | – | – | 127 | – | –
COc1ccccc1/C=C/C(=O)c1ccc(Cl)cc1 | – | – | · | · | –
COc1ccc(OC)c(/C=N/NC(=O)C(=O)N2CCCCCC2)c1 | – | – | – | – | –
CN1CCN(S(=O)(=O)c2ccc(NCc3ccc4c(c3)OCO4)nc2)CC1 | – | – | · | · | –
CCn1c(SCC(=O)Nc2nc(-c3ccc(C)cc3)cs2)nnc1-c1ccccc1 | – | – | – | – | –
Cc1ccc(C2Oc3ccccc3C3=C2C(c2cccs2)n2ncnc2N3)cc1 (stereo not given) | – | – | – | – | 100
